Results from PubChem BioAssay AID1851 (National Center for Advancing Translational Sciences (NCATS), 2009).
Several values for one entry are separate records, joined by “and”; a condition that tells them apart may be missing. Identical values can stand only once. Hit rate of the full screen: of about 16,000 compounds, about 5,700 (36%) were called active. Not shown: some 24% with an inconclusive outcome. Calls come from the whole dose curve; as a rule, active = well fitted curve in the direction sought with a large enough effect; inconclusive = small, poorly fitted or top-dose-only effect, or effect the other way; inactive = no such curve, though single readings can be large or run the other way. The list shows a part of the results.

Target: Cytochrome P450 1A2 (Homo sapiens) (UniProt P05177)
Sequence (P05177 whole entry, looked up): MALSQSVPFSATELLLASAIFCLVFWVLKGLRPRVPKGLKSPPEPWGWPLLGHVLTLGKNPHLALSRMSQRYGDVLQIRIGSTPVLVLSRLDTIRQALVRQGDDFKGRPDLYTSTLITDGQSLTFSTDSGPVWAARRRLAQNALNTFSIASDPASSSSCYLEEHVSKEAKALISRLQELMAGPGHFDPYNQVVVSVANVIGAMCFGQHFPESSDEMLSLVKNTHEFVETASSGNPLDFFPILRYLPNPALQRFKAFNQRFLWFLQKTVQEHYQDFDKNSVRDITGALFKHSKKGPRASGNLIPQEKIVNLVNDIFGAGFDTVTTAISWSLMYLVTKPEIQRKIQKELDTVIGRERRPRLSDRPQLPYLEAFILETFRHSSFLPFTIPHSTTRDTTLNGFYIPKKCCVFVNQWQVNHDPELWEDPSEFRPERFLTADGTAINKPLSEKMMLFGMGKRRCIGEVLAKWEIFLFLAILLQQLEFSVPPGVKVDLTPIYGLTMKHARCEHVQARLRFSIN
Test: Cytochrome panel assay with activity outcomes
Details: recombinant CYP, pro-luciferin dealkylation, luminescence, p450-cyp1a2; series mostly up to 57.1 µM
% is set by controls: 0 for no effect and ±100 for the full control effect.

AC50, inactive:
COC(=O)CSc1nnc(-c2ccccc2OC)n1-c1ccc(C)cc1
N=C(N)SCCc1ccc(CCSC(=N)N)cc1
Cc1ncc([N+](=O)[O-])n1CC(=O)NCc1ccccc1
CCC(C#CCN1CCCCC1)(CC)OCCC#N
CC(C)N=c1cc2n(-c3ccc(Cl)cc3)c3ccccc3nc-2cc1Nc1ccc(Cl)cc1
Cc1ccccc1CNc1ncnc2c1ncn2[C@@H]1O[C@@H](CO)[C@H](O)[C@@H]1O
COc1cccc(C2=NOC(C(=O)NCc3ccccn3)C2)c1 (stereo not given)
NCCCCCC(=O)O
O=C(NNC(=O)C1CCN(S(=O)(=O)c2ccc(Cl)cc2)CC1)c1ccc(Cl)cc1
CCCCN(C)S(=O)(=O)c1ccc(C(=O)Nc2nnc(CSC)o2)cc1
CN1CCC(=C2c3ccccc3Sc3ccccc32)CC1
CN(C)C(=O)Oc1cccc([N+](C)(C)C)c1
CN/C(=C\[N+](=O)[O-])NCCSCc1csc(CN(C)C)n1
Cc1nn(C)c(C)c1CNC(=O)c1cnn2c1NC(c1ccccc1)CC2C(F)(F)F (stereo not given)
CCOC(=O)C1CCN(C(=O)C2CCN(c3nc4ccc(OC)cc4s3)CC2)CC1
Cc1cc2ccccc2c(=O)n1CC(=O)NCC(=O)N1CCCC1
Cc1ncc([N+](=O)[O-])n1CCO
O=C(Nc1ccc(Cl)cc1)NC1CCCCC1
COCC(=O)N1CCC2(CC1)CCN(C(=O)Nc1cccc(F)c1)CC2
COc1cccc(-c2cc(C(F)(F)F)n3ncc(S(=O)(=O)c4ccccc4)c3n2)c1
O=C(c1ccccc1)c1ccc(OCCn2cnc3ccccc3c2=O)cc1
O=C(c1ccc2ncsc2c1)N1CCN(c2ccc(O)cc2)CC1
Cc1ccc(-n2c3c(c(=O)[nH]c2=O)C(NS(=O)(=O)c2ccc(C)cc2)(C(F)(F)F)C(=O)N3)cc1 (stereo not given)
O=C(Nc1cccc(F)c1)N1CC[C@@]2(CCCN(C(=O)c3cc(C(F)(F)F)cc(C(F)(F)F)c3)C2)C1
CC(C)CN1CCC2(CC1)CCN(C(=O)c1ccncc1)CC2
Cc1cccc(OCC(=O)N2CCC(N3CCCCCC3)CC2)c1
CCCn1c(=O)c2[nH]c(-c3ccc(OCC(=O)NCCN)cc3)nc2n(CCC)c1=O
C/C(CC(=O)NCc1ccco1)=N\NC(=O)Cc1ccccc1
COc1ccc(C[C@@](C)(N)C(=O)O)cc1OC
CC(C)COC[C@H](CN(Cc1ccccc1)c1ccccc1)N1CCCC1
NC(=O)[C@H]1CC2(CC(c3cccc(NC(=O)c4ccccc4)c3)=NO2)CN1C(=O)[C@H]1CCC(=O)N1 (stereo not given in full)
CCn1cc(-c2nnnn2-c2ccc(Cl)cc2)c(=O)c2ccccc21
Cc1ccc(S(=O)(=O)N(C)c2cc(S(=O)(=O)N3CCC(C)CC3)c(C)cc2C)cc1

AC50, active:
O/N=C/c1cc(Cl)ccc1OCc1cccc2ccccc12 0.112 µM
CN(C)Cc1ccccc1-c1nccc(Nc2ccc(F)cc2)n1 3.16 µM
COC(=O)c1cccc(NC(=O)CCCOc2ccccc2)c1 0.891 µM
O=C(c1coc2ccccc2c1=O)N1CCN(c2cccc(C(F)(F)F)c2)CC1 31.6 µM
CCOC(=O)c1cnc2ccc(C)cc2c1Sc1ccccc1C(=O)OC 3.55 µM
CC(Oc1ccc(Cl)cc1)c1ccnn1S(=O)(=O)c1ccccc1 (stereo not given) 15.8 µM
Sc1ccc2ccccc2c1CNCc1ccccc1 1.26 µM
O=[N+]([O-])c1ccccc1/C=N/n1c(COc2ccccc2)n[nH]c1=S 2.51 µM
COc1ccc(C(=O)c2ccccc2)c(O)c1 1.58 µM
CCCNc1nc(NCC)nc(OC)n1 11.2 µM
CCc1ccc(-c2cc(C(=O)NCc3ccco3)c3ccccc3n2)s1 3.55 µM
Oc1cccc2ccc(SSc3ccc4cccc(O)c4n3)nc12 3.16 µM
CCc1cccc2nc3c(c([Si](C)(C)C)c12)Cn1c-3cccc1=O 2.51 µM
CN(C)c1ncc2nc(CCc3ccccc3)c(=O)n(CCC#N)c2n1 2 µM
CCCCNC(=O)[C@@H]1Cc2ccccc2N1C(=O)[C@H](N)CC 20 µM
c1ccc(-c2nc(NCc3cccnc3)c3ccccc3n2)cc1 1.12 µM
CCN(CC)S(=O)(=O)c1cc(C(=O)Nc2ccccc2C(=O)O)ccc1OC 15.8 µM
Cc1nc(NC(=O)c2ccccc2)sc1-c1csc(Nc2cccc(F)c2)n1 11.2 µM
CNc1cc(OC)c(C(=O)N[C@@H]2CCN(Cc3ccccc3)[C@H]2C)cc1Cl 31.6 µM
COc1cccc(C2=NOC(C(=O)Nc3cccnc3)C2)c1 (stereo not given) 10 µM
O=c1[nH]c(=O)c2nc3ccccc3nc2[nH]1 12.6 µM
COc1ccccc1NC(=S)NCCc1ccccc1 12.6 µM
Fc1ccc([C@H]2CCNC[C@H]2COc2ccc3c(c2)OCO3)cc1 3.16 µM
Cc1nc2cnc(N(C)C)nc2n(CCC#N)c1=O 10 µM
CCOC(=O)CSC1=NC(=O)/C(=C\c2ccc(Cl)cc2)S1 3.55 µM
O=C(C1CCCCC1)N1CC(=O)N2CCc3ccccc3[C@@H]2C1 10 µM
C/C(=N/NS(=O)(=O)c1ccc(C)cc1)c1cccc(NC(=O)c2cccc(Cl)c2)c1 14.1 µM
c1nc(NC2CCNCC2)c2cc(-c3ccoc3)ccc2n1 25.1 µM
Cc1ccc(/C=C/C(=O)N2CC(C)CC(C)C2)o1 (stereo not given) 8.91 µM
COCCn1c(=O)c(-c2cccs2)nc2cnc(OC)nc21 2.51 µM
O=[N+]([O-])c1ccc(N2CCCC2)cc1NCc1ccccc1 0.794 µM
N#Cc1c(NC(=O)C2CC(c3ccccc3Cl)=NO2)sc2c1CCC2 (stereo not given) 3.55 µM
COc1ccccc1CCn1c(=O)c(-c2ccc(Cl)cc2)nc2cncnc21 0.631 µM
COCCn1c(=O)c(-c2cccs2)nc2cnc(Oc3ccc(OC)cc3)nc21 2.51 µM
Cc1ccc(NNS(=O)(=O)c2ccc(C)cc2)cc1 2.82 µM
CSc1nc2ccccc2cc1/C=C(\C#N)c1ccccc1 2.82 µM
CNc1cc(CS(=O)c2ccccc2)nc(-c2ccccc2)n1 (stereo not given) 14.1 µM
CC1(c2ccccc2)NC(=O)N(CC(=O)NCCC2=CCCCC2)C1=O (stereo not given) 11.2 µM
COc1ccc2c(c1)C(c1ccc([N+](=O)[O-])cc1)=NNC(c1ccco1)=N2 5.01 µM
O=C(/C=C/c1ccc2c(c1)OCO2)NCCSCc1cccc(Cl)c1 4.47 µM
Cc1cc2nc3[nH]c4c(Cl)cc(Cl)cc4c3nc2cc1C 0.631 µM
COc1ccc(C2=Nc3cccc4cccc(c34)N2)cc1 0.631 µM
Cc1ccc(COc2ccc(Br)cc2/C=N/O)cc1 1.58 µM
CCOC(=O)c1c(-c2ccc(C)cc2)csc1NC(=O)C1CC=CCC1C(=O)O (stereo not given) 12.6 µM
CC1(C)Cc2ccccc2C(NNC(=O)c2ccncc2)=N1 10 µM
Cc1ccc(/C=N/n2c(COc3ccccc3)n[nH]c2=S)s1 0.501 µM
c1ccc(Nc2nc(-c3ccc4c(c3)OCO4)nc3ccccc23)cc1 1.26 µM
NC(=O)c1ccccc1-c1nc(-n2ccnc2)c2ccccc2n1 2.51 µM
COC(=O)c1c(C)oc2ccc(N(C(=O)c3ccncc3)S(=O)(=O)c3ccccc3)cc12 11.2 µM
CC(=O)c1cc(NC(=O)c2ccccc2)c(=O)oc1/C=C/N(C)C 12.6 µM

activity, negative = inhibition, inactive:
OCCN(CO)CO -9.46% [at 11.4 µM]
O=[N+]([O-])c1cc(Cc2cc([N+](=O)[O-])c3cccnc3c2O)c(O)c2ncccc12 -31.1% [at 2.29 µM]
CO[C@H]1COC(=O)CCC[C@H](C)[C@H](OC)COC(=O)C/C=C\[C@@H]1C -3.93% [at 11.4 µM]
O=C(O)c1c(-c2c3ccc(=O)cc-3oc3cc(O)ccc23)cc2ccccc2c1-c1ccccc1 -17.6% [at 2.29 µM]
C#CCCCO/N=C1/[C@H]2O[C@@H]2[C@@H](O)[C@H]2[C@H]1CCn1c(=O)n(Cc3cc4c(cc3Cl)OCO4)c(=O)n12 1.39% [at 11.4 µM]
O=C(CCN1CCOCC1)Nc1ccc(F)cc1F -11.8% [at 11.4 µM]
Clc1ccc2c(c1)N(CCCN1CCCC13CCCCC3)c1ccccc1S2 -6.18% [at 2.29 µM]
CN(C)S(=O)(=O)Nc1ccccn1 -5.82% [at 11.4 µM]
Nc1nc(SCc2ccccc2Cl)cc(C(=O)O)n1 6.21% [at 2.29 µM]
CON(C)C(=O)c1nnc2c3ccccc3n(S(=O)(=O)c3ccc(C)cc3)c2n1 -0.532% [at 11.4 µM] and -0.966% [at 11.4 µM]
Cc1ccc(S(=O)(=O)O[C@H]2C[C@@H](C(C)(C)C)CC[C@@H]2c2ccccc2)cc1 -22.8% [at 2.29 µM]
Cn1c(=S)c2[nH]c(SCCN3CCCC3)nc2n(C)c1=O -29.7% [at 2.29 µM]
